The structures appear in SMILES notation. Inconclusive results are not listed. Values without a mark were called inactive. Active and inactive are the calls of the source. Calls follow the shape of the dose curve; as a rule, active = well fitted inhibition curve with a large enough effect; inconclusive = small, poorly fitted or top-dose-only effect; inactive = no such curve, though single readings can be large or run the other way.
Potency is read from the fitted curve at half-maximal effect.

This assay can be described thus: Confirmatory qHTS for Identification of Small Molecule Inhibitors of Huntingtin Promoter Activity. Also: nearly all actives have a fitted effect of over 65% in size. Particulars: HEK293 HTT promoter firefly luciferase reporter, 24 h; series mostly up to 57.5 µM; activity change, negative = inhibition: at the top concentration. An excerpt: Assay Provider: Russell L. Margolis M.D.
Department Neurology, Johns Hopkins University School of Medicine, Baltimore, MD
Huntington's Disease (HD) is a neurodegenerative disorder caused by a CAG repeat expansion in exon 1 of huntingtin (HTT). While there are currently no disease-modifying treatments for HD, recent efforts have focused on development of nucleotide-based therapeutics to lower HTT expression. As an alternative to siRNA or oligonucleotide methods, we hypothesized that suppression of HTT expression might be accomplished by small molecules that either (1) directly decrease HTT expression by suppressing HTT promoter activity or (2) indirectly decrease HTT expression by increasing the promoter activity of HTT-AS, the gene antisense to HTT that appears to inhibit expression of HTT.
We developed and employed a high throughput screen for modifiers of HTT and HTT-AS promoter activity using luminescent reporter HEK293 cells; of the 52,041 compounds tested, we identified 898 replicable hits. We used a rigorous stepwise approach to assess compound toxicity and the capacity of the compounds to specifically lower huntingtin protein in 5 different cell lines, including HEK293 cells, HD lymphoblastoid cells, mouse primary neurons, HD iPSCs differentiated into cortical-like neurons, and HD hESCs. We found no compounds which were able to lower huntingtin without lowering cell viability in all assays, though the potential efficacy of a few compounds at non-toxic doses could not be excluded.
SEQUENCE No. (1, 2, 3, etc.); […] (e.g., Cells, Incubation, Reagent, etc.); VALUE and DESCRIPTION.
1; Reagent; 4 uL; 2,500 Hek293 luciferase reporter cells per wells
3; Compound; 23 nL; Control inhibitor / compound library
5; Reagent; 2.5 uL; Firefly Luc reagent; Dual-Glo Luciferase Reporter Assay System (Promega)
6; Time; 10 min; room temperature incubation
7; Detection; Luminescence; FLuc
NOTES (numbers refer to sequence above)
1; High-throughput screening, measuring luminescence from a Hek293 luciferase reporter, was performed in 1,536 well white-walled tissue-culture treated plates. 2,500 cells were plated in 4 uL of Opti-MEM per well using a Multidrop Combi Reagent Dispenser (ThermoFisher).
2; Assay plates were cultured for 24 hours.
3; Control inhibitor (PTC124; final concentration of 50 uM) and compound library (at final concentrations of 460 nM - 57.5 uM) were added to the assay plate using the Kalypsis Pintool Robotic System equipped with 1536 pinheads.
4; Cells were then incubated for 24 hours at 37C prior to luminescence measurements.
5; In all cases, luminescence was measured using the Dual-Glo Luciferase Reporter Assay System (Promega) following the manufacturer's instructions.
6; Room temperature incubation.
7; Luminescence signal was obtained using the PerkinElmer ViewLux plate reader. Results were normalized to vehicle control (0% activity) and zero RLU (-100% activity).
Consider `CCN(CC)C(=O)N[C@@H]1C=C2c3cccc4[nH]cc(c34)C[C@@H]2N(C)C1`, for which the “activity change, negative = inhibition” value was -14.5%.
As to `Nc1c(C(=O)Nc2ccc(Cl)c(C(F)(F)F)c2)sc2nc3c(cc12)N1CCC3CC1`, the Potency is 12 µM (active).
Take `CNC(=O)N1N=C(c2ccc(N)cc2)c2cc3c(cc2CC1C)OCO3` (stereo not drawn): the “activity change, negative = inhibition” value is 77.4% [at 115 µM].
In the case of `O=c1c2ccccc2nc(/C=C/c2cccc3ccccc23)n1-c1ccccc1Cl`, the “activity change, negative = inhibition” value was -14.5%.
Same read-out and setting: the result for `CCOc1ccc(NC(=O)c2cccn(Cc3cccc(Cl)c3)c2=O)cc1` reads -21%.
As to `CC(C)N[C@@H]1CCn2c(=O)[nH]c3cccc(c32)[C@@H]1O`, the “activity change, negative = inhibition” value is 2.69%.
Still for that read-out and setting: the result for `O=C(N[C@H]1CN2CCC1CC2)c1ccc(Cl)cc1` reads -0.0179%.
Same read-out and setting: the result for `CCCCc1ccc(NC(=O)c2cccn(Cc3ccc(Cl)cc3)c2=O)cc1` reads -27.8%.
Take `CC(C)(O)C=CC(=O)[C@](C)(O)[C@H]1[C@H](O)C[C@]2(C)[C@@H]3CC=C4[C@@H](C=C(O)C(=O)C4(C)C)[C@]3(C)C(=O)C[C@@]12C`: the Potency is 0.757 µM (active).
For the compound `Cc1ccccc1Cn1cccc(C(=O)Nc2nc3ccccc3s2)c1=O`, the Potency is 12 µM (active).
`COc1ccc(-n2c(/C=C\c3ccccc3F)nc3ccccc3c2=O)cc1OC`: the “activity change, negative = inhibition” value is -14.4%.
On the same count and under the same terms, the result for `Cc1cccc(-n2c(/C=C\c3cccc(Br)c3)nc3ccccc3c2=O)c1` reads -13.2%; that for `Cc1ccc(-n2c(/C=C/c3ccc(Br)s3)nc3ccccc3c2=O)cc1`, -18.3%.
